# Compound activity: PubChem BioAssay, The Scripps Research Institute Molecular Screening Center
# The sample as a whole holds a higher share of hits than the screen did.
# GBA enhancer = increases beta-glucosidase activity in Gaucher fibroblasts; P04062; activation, % at 10 µM; 30,000 compounds, 0.44% hits; L444P Gaucher fibroblasts, 4-MU-glucoside fluorescence, 3 days; AID 784; in the data active = activation above about 65%
# Target sequence (P04062 whole entry L483P): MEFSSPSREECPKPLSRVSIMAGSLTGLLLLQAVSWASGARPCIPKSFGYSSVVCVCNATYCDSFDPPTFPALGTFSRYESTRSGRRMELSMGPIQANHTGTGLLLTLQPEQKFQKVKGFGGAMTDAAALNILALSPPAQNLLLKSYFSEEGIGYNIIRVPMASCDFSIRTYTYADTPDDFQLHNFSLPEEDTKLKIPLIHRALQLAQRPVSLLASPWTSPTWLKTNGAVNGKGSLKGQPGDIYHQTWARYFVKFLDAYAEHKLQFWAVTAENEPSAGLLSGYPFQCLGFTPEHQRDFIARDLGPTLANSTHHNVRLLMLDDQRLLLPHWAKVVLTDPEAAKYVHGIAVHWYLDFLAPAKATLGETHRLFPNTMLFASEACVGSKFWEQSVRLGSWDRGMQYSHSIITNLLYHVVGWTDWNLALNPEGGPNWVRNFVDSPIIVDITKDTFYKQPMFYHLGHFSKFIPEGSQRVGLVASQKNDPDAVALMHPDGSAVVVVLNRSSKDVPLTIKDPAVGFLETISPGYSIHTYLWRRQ
# A number is an active result; i = inactive.
SMILES,GBA enhancer
C#CCN(C)C(C)Cc1ccccc1 (stereo not given),i
O=C1CC(=O)N(c2ccc3c(c2)OCO3)C(=O)N1,81.0
C[N+]12CCC(CC1)C(C#N)(N1CCOCC1)C2 (stereo not given),i
CCOC(=O)C(O)(c1ccc(N(CC)S(=O)(=O)c2ccccc2)cc1)C(F)(F)F (stereo not given),i
CCOCCCNC(=O)CN1C2CCC1CC(O)(c1ccc(OC)cc1)C2 (stereo not given),i
O=C(CCN1C(=O)COc2ccccc21)N1CCC2(CC1)OCCO2,i
O=c1cccc2n1CC1CC2CN(Cc2cccc(Cl)c2Cl)C1 (stereo not given),404.3
CC1=C(C(=O)N2CCC3(CC2)OCCO3)C2(CCC(C)CC2)OC1=O (stereo not given),i
NCC1(CC(=O)O)CCCCC1,i
CN1CCN(C(=O)OC2c3nccnc3C(=O)N2c2ccc(Cl)cn2)CC1 (stereo not given),i
